Outcome and AC50 data for three molecules are collected here from PubChem BioAssay (EPA / NIEHS).

Structures are written as SMILES. Active and inactive are the calls of the source. Rule for the calls: active = hit-call score of the fitted dose curve at least 0.9, where 1 is the maximum; inactive = score below 0.9.

Common to all, as to conditions: mRNA level, 48 h; actives raise or lower the signal
Read-out in test [1]: Protein phosphatase 2A (PPP2R4), PTPA (gene 5524)
Put plainly: LTEA_HepaRG_PPP2R4: Life Technologies and Expression Analysis (LTEA) Assay for Protein phosphatase 2A (PPP2R4) using HepaRG (AID 2283522). In a few lines: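 Gene-expression endpoint in HepaRG hepatic cells: 48 h treatment across eight half-log concentrations up to 100 uM in 0.5% DMSO. PPP2R4 mRNA by qRT-PCR, normalized to three endogenous control genes.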

Read-out in test [2]: Phosphatase and tensin (PTEN), PTEN (gene 5728)
Put plainly: LTEA_HepaRG_PTEN: Life Technologies and Expression Analysis (LTEA) Assay for Phosphatase and tensin (PTEN) using HepaRG (AID 2283523). In a few lines:
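Read-out is PTEN transcript level by multiplexed TaqMan qRT-PCR after 48 h chemical treatment of human HepaRG cultures in serum-free induction medium. Concentrations spanned 100 uM downward in half-log steps, 0.5% DMSO throughout; activity fitted in both directions against vehicle.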

Read-out in test [3]: solute carrier (SLC22A1), SLC22A1 (gene 6580)
Put plainly: LTEA_HepaRG_SLC22A1: Life Technologies and Expression Analysis (LTEA) Assay for solute carrier (SLC22A1) using HepaRG (AID 2283524). In a few lines: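 HepaRG (human liver line), 48 h dosing in serum-free induction medium; 8 conc., half-log down from 100 uM, 0.5% DMSO vehicle, duplicates. Endpoint: SLC22A1 mRNA, qRT-PCR, housekeeping-normalized; gain/loss fit vs DMSO.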

Read-out in test [4]: Pyruvate Dehydrogenase Kinase 4 (PDK4), PDK4 (gene 5166)
Put plainly: LTEA_HepaRG_PDK4: Life Technologies and Expression Analysis (LTEA) Assay for Pyruvate Dehydrogenase Kinase 4 (PDK4) using HepaRG (AID 2283525). In a few lines: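 In this multiplexed human HepaRG expression assay, cells are treated 48 h with test chemicals across an eight-point range starting at 100 uM. PDK4 mRNA changes, normalized to ACTB/GAPDH/POLR2A, are fitted in both directions relative to vehicle.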

Read-out in test [5]: NAD(P)H dehydrogenase [quinone] 1 (NQO1), NQO1 (gene 1728)
Put plainly: LTEA_HepaRG_NQO1: Life Technologies and Expression Analysis (LTEA) Assay for NAD(P)H dehydrogenase [quinone] 1 (NQO1) using HepaRG (AID 2283526). In a few lines: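 Human HepaRG hepatic cells received chemicals for 48 h in serum-free induction medium with 0.5% DMSO, up to 100 uM. Expression was assessed by TaqMan qRT-PCR against housekeeping controls and fitted bidirectionally against DMSO.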

Read-out in test [6]: Nuclear factor erythroid 2-related factor 2 (Homo sapiens) (UniProt Q16236)
Description: LTEA_HepaRG_NFE2L2: Life Technologies and Expression Analysis (LTEA) Assay for Nuclear factor erythroid 2-related factor 2 (NFE2L2) Transcription Factor using HepaRG (AID 2283527). In a few lines: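 Transcript level of NFE2L2 is the read-out, measured by microfluidic TaqMan qRT-PCR and normalized to three housekeeping genes. Human HepaRG cultures received test chemical for 48 h at up to 100 uM in half-log steps. Gain or loss of signal is fitted relative to 0.5% DMSO.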

Read-out in test [7]: succinate dehydrogenase complex iron sulfur subunit B (SDHB), SDHB (gene 6390)
Description: LTEA_HepaRG_SDHB: Life Technologies and Expression Analysis (LTEA) Assay for succinate dehydrogenase complex iron sulfur subunit B (SDHB) using HepaRG (AID 2283528). In a few lines:
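SDHB transcript level read by TaqMan qRT-PCR, housekeeping-normalised (ACTB, GAPDH, POLR2A), after 48 h chemical treatment of plated HepaRG cells; eight concentrations top 100 uM, half-log steps, 0.5% DMSO, duplicates; fitted both directions against DMSO.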

Read-out in test [8]: Signal transducer and activator of transcription 3 (Homo sapiens) (UniProt P40763)
Description: LTEA_HepaRG_STAT3: Life Technologies and Expression Analysis (LTEA) Assay for Signal transducer and activator of transcription (STAT3) using HepaRG (AID 2283529). In a few lines: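 Read-out is STAT3 mRNA level by qRT-PCR, normalized to three housekeeping genes, in human HepaRG liver cells treated for 48 h. Concentrations ran from 100 uM downward in half-log steps; curves were fitted for gain or loss relative to 0.5% DMSO.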

Read-out in test [9]: solute carrier (SLCO1B1), SLCO1B1 (gene 10599)
Description: LTEA_HepaRG_SLCO1B1: Life Technologies and Expression Analysis (LTEA) Assay for solute carrier (SLCO1B1) using HepaRG (AID 2283530). In a few lines: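 Differentiated human HepaRG cells were exposed for 48 h in serum-free induction medium to eight half-log concentrations, top 100 uM, in 0.5% DMSO. SLCO1B1 mRNA was measured by qRT-PCR, normalized to ACTB, GAPDH and POLR2A, and fitted bidirectionally against DMSO.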

Read-out in test [10]: sulfotransferase 2A1 (SULT2A1), SULT2A1 (gene 6822)
Put plainly: LTEA_HepaRG_SULT2A1: Life Technologies and Expression Analysis (LTEA) Assay for sulfotransferase 2A1 (SULT2A1) using HepaRG (AID 2283531). In a few lines: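 HepaRG human liver cells, 48 h exposure in serum-free induction medium to 8 half-log concentrations topping at 100 µM (0.5% DMSO), duplicate wells. SULT2A1 mRNA measured by TaqMan qRT-PCR, normalized to ACTB/GAPDH/POLR2A; bidirectional fit against DMSO.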

Read-out in test [11]: Transforming Growth Factor (TGFB1), TGFB1 (gene 7040)
Description: LTEA_HepaRG_TGFB1: Life Technologies and Expression Analysis (LTEA) Assay for Transforming Growth Factor (TGFB1) Transporter using HepaRG (AID 2283533). In a few lines:
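Differentiated HepaRG cells exposed 48 hr in serum-free induction medium to eight half-log concentrations up to 100 uM (0.5% DMSO), duplicate; TGFB1 mRNA by TaqMan qRT-PCR normalised to ACTB, GAPDH, POLR2A; bidirectional fit against DMSO.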

Read-out in a further test: TIMP1, TIMP1 (gene 7076)
Description: LTEA_HepaRG_TIMP1: Life Technologies and Expression Analysis (LTEA) Assay for TIMP1 using HepaRG (AID 2283534).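 Note: TaqMan qRT-PCR signal normalized to ACTB GAPDH and POLR2A housekeeping genes.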 In a few lines:
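Differentiated HepaRG cells exposed 48 h in serum-free induction medium, duplicates, eight half-log concentrations from 100 uM in 0.5% DMSO. TIMP1 mRNA by qRT-PCR normalized to ACTB, GAPDH, POLR2A; bidirectional fitting against DMSO.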

Read-out in test [12]: Tumor necrosis factor receptor 1 (TNFRSF1A), TNFRSF1A (gene 7132)
Put plainly: LTEA_HepaRG_TNFRSF1A: Life Technologies and Expression Analysis (LTEA) Assay for Tumor necrosis factor receptor 1 (TNFRSF1A) using HepaRG (AID 2283535). In a few lines: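 Differentiated HepaRG cells in serum-free induction medium, exposed 48 h in duplicate to 8 half-log concentrations up to 100 uM in 0.5% DMSO. TNFRSF1A mRNA by Fluidigm TaqMan qRT-PCR, normalized to ACTB, GAPDH, POLR2A; bidirectional fit.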

Read-out in test [13]: UDP glucuronosyltransferase (UGT1A1), UGT1A1 (gene 54658)
Put plainly: LTEA_HepaRG_UGT1A1: Life Technologies and Expression Analysis (LTEA) Assay for UDP glucuronosyltransferase (UGT1A1) using HepaRG (AID 2283538). In a few lines:
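Human liver HepaRG cultures receive test chemical for 48 h, up to 100 uM in 0.5% DMSO, with phenobarbital induction controls. UGT1A1 mRNA is measured by qRT-PCR and normalized to ACTB, GAPDH and POLR2A.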

Read-out in test [14]: UDP glucuronosyltransferase (UGT1A6), UGT1A6 (gene 54578)
Put plainly: LTEA_HepaRG_UGT1A6: Life Technologies and Expression Analysis (LTEA) Assay for UDP glucuronosyltransferase (UGT1A6) using HepaRG (AID 2283539). In a few lines:
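Differentiated HepaRG cells, ~100,000/well, were exposed for 48 h in serum-free induction medium with 0.5% DMSO to 8-point half-log series topping at 100 uM, in duplicate. mRNA measured by Fluidigm TaqMan qRT-PCR, normalized to ACTB, GAPDH and POLR2A.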

Read-out in test [15]: X-box binding protein 1 (XBP1), XBP1 (gene 7494)
Description: LTEA_HepaRG_XBP1: Life Technologies and Expression Analysis (LTEA) Assay for X-box binding protein 1 (XBP1) using HepaRG (AID 2283540). In a few lines:
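Differentiated human HepaRG cells in serum-free induction medium exposed 48 h in duplicate to eight half-log concentrations up to 100 uM in 0.5% DMSO. XBP1 mRNA measured by Fluidigm TaqMan qRT-PCR, normalized to ACTB, GAPDH, POLR2A; bidirectional fitting against DMSO.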

Read-out in test [16]: Thyroid Hormone Responsive (THRSP), THRSP (gene 7069)
Description: LTEA_HepaRG_THRSP: Life Technologies and Expression Analysis (LTEA) Assay for Thyroid Hormone Responsive (THRSP) using HepaRG (AID 2283536). In a few lines:
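mRNA induction or loss relative to 0.5% DMSO vehicle was fitted bidirectionally across an eight-point curve whose highest exposure was 100 uM. Human HepaRG liver cells received chemicals in duplicate over 48 h before RNA extraction.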

Read-out in test [17]: Cellular tumor antigen p53 (Homo sapiens) (UniProt P04637)
Put plainly: LTEA_HepaRG_TP53: Life Technologies and Expression Analysis (LTEA) Assay for Tumor Protein P53 (TP53) using HepaRG (AID 2283537). In a few lines: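 TP53 transcript measured by qRT-PCR, normalized to three housekeeping genes, after 48 h treatment of human HepaRG cultures with chemicals from 100 uM downward in half-log steps (0.5% DMSO vehicle, serum-free induction medium). Up- or down-regulation fitted against DMSO.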

Read-out in test [18]: Nuclear factor NF-kappa-B p105 subunit (Homo sapiens) (UniProt P19838)
Description: LTEA_HepaRG_NFKB1: Life Technologies and Expression Analysis (LTEA) Assay for Nuclear Factor Kappa B Subunit 1 (NFKB1) using HepaRG (AID 2283521). In a few lines: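 NFKB1 transcript was measured by TaqMan qRT-PCR on Fluidigm arrays, normalised to three housekeeping genes and fitted in both directions against 0.5% DMSO. HepaRG cells were dosed in duplicate for 48 h in serum-free induction medium, eight half-log steps from 100 uM.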

Chain of Signal transducer and activator of transcription 3 (Homo sapiens) (P40763 whole entry, looked up): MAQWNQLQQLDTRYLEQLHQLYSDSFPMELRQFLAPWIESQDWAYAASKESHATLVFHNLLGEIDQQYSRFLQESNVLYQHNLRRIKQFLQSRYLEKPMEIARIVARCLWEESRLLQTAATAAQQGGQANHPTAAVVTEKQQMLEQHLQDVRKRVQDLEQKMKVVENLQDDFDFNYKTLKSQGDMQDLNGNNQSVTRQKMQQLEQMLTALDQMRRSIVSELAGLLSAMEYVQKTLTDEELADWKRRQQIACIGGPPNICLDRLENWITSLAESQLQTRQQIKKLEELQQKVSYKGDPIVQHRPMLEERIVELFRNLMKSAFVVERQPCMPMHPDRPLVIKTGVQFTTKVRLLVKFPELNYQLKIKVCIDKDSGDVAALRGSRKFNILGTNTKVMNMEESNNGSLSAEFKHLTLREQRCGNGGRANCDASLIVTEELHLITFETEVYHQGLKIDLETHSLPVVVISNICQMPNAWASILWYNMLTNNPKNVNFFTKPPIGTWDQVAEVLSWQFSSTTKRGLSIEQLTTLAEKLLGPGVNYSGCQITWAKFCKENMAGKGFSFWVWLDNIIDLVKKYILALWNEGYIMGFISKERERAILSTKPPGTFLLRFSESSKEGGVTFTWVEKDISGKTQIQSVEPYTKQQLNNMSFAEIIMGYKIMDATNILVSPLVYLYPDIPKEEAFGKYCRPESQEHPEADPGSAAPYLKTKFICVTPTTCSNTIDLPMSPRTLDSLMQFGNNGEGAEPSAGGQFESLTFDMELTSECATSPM
Chain of Nuclear factor erythroid 2-related factor 2 (Homo sapiens) (Q16236 whole entry, looked up): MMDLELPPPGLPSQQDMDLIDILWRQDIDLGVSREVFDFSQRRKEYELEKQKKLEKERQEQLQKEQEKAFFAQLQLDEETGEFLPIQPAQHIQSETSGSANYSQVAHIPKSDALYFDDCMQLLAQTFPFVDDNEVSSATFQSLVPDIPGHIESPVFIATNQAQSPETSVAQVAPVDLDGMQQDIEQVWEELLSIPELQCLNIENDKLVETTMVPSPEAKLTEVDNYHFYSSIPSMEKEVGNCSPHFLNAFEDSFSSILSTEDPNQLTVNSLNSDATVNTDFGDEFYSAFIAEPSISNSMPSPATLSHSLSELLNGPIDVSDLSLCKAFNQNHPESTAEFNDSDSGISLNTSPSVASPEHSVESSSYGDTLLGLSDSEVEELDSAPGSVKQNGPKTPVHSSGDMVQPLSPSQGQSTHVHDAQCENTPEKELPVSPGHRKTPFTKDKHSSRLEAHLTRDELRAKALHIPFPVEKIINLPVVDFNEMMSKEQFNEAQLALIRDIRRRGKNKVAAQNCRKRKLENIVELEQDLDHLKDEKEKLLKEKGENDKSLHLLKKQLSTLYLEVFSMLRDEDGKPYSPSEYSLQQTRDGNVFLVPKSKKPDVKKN
Chain of Nuclear factor NF-kappa-B p105 subunit (Homo sapiens) (P19838 whole entry, looked up): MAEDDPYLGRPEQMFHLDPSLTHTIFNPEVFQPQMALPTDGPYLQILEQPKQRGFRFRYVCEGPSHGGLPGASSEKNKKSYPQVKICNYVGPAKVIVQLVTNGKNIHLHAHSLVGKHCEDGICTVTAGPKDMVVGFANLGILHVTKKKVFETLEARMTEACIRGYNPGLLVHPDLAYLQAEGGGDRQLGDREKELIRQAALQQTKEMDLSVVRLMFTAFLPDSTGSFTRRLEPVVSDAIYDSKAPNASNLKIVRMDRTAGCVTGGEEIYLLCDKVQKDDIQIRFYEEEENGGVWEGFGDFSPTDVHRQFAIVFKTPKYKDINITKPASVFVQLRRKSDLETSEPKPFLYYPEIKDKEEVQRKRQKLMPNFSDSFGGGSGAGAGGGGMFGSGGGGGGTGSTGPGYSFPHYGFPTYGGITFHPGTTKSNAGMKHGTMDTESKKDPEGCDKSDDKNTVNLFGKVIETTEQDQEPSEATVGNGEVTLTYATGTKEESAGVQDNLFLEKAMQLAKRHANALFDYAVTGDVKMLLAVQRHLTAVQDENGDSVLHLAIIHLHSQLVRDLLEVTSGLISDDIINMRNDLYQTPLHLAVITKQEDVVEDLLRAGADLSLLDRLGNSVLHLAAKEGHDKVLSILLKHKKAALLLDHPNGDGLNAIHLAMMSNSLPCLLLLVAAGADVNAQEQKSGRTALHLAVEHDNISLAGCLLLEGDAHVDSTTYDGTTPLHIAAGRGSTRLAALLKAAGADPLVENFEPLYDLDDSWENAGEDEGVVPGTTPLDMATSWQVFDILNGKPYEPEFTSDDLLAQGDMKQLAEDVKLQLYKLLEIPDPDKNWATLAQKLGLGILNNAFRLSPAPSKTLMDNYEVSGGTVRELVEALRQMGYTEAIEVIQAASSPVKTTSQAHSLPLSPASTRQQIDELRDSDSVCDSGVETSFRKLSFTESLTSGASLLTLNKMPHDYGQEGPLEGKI
Chain of Cellular tumor antigen p53 (Homo sapiens) (P04637 whole entry, looked up): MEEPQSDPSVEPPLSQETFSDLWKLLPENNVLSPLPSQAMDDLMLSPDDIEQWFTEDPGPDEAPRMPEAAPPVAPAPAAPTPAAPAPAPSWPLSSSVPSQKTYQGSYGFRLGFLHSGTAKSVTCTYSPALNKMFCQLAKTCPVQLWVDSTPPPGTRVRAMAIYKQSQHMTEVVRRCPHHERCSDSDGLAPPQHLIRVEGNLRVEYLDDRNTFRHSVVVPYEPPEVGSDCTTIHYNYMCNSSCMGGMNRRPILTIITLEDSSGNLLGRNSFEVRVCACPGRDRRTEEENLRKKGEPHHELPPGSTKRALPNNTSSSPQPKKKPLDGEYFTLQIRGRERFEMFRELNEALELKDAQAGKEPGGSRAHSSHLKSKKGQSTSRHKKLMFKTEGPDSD

On to `Cc1ncc([C@@H](CCCCCCc2ccc3c(n2)NCCC3)CC(=O)O)cn1`, for which the molecule was called inactive in test [1], in test [2], in test [3], in test [5], in test [6] and in test [7]. In addition, the outcome in test [8] was “inactive”; in test [9] it was “inactive”; in test [10], “inactive”; in test [11] it was “inactive”; with TIMP1, TIMP1 (gene 7076), “inactive”; in test [12], “inactive”. The outcome in test [13], in test [14] and in [15] was inactive. In addition, in test [4], the AC50 was 317 nM (active).

For `CCCCCCCC1CCC(=O)O1` (stereo not given), the molecule was called inactive in [1], in test [2], in test [3], in [4], in [5] and in [7]. Further, the outcome in test [8] was “inactive”; in test [9], “inactive”; in [10], “inactive”; in test [11], “inactive”; with TIMP1, TIMP1 (gene 7076) it was “inactive”; in test [12], “inactive”. In addition, the molecule was called inactive in test [16], in test [17], in test [13], in [14] and in [15].

Take `COS(C)(=O)=O`: the molecule was classed as inactive in test [18], in [1], in test [2], in test [3], in test [4] and in [5]. In addition, the result in [6], in test [7], in test [8], in test [9], in [10] and in test [11] was inactive. Also, the outcome with TIMP1, TIMP1 (gene 7076) was “inactive”; in test [12] it was “inactive”; in [13], “inactive”; in test [14], “inactive”; in [15], “inactive”.

By AC50 is commonly meant the concentration giving half of the maximal activity seen.
